PubChem BioAssay (Tox21)
Records with an inconclusive call do not appear. The source made the active and inactive calls. Unless noted, calls follow the shape of the dose curve; as a rule, active = well fitted curve in the direction sought with a large enough effect in the repeat runs; inconclusive = weak or mixed curves; inactive = no such curve, though single readings can be large; an effect the other way counts as inactive or inconclusive.

What was measured:
[1] = molecular target: Estrogen receptor (Homo sapiens) (UniProt P03372); test: qHTS assay to identify small molecule antagonists of the estrogen receptor alpha (ER-alpha) signaling pathway using the BG1 cell line in the presence of 0.1 nM 17-beta-estradiol (AID 1259244); also: nearly all actives have a fitted effect of over 50% in size
Outline: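 Luciferase luminescence (ONE-Glo, 30 min at room temperature) was read after 22 hr at 37C exposure to compounds plus 17beta-estradiol at 0.1 nM final. Cells were VM7Luc4E2 with endogenous ER-alpha and an ERE-driven luciferase, pre-cultured 5 days in hormone-depleted medium.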

[2] = qHTS assay to identify small molecule HDAC inhibitors - cell viability counter screen (AID 1259365); also: series mostly up to about 92 µM; nearly all actives have a fitted effect of over 50% in size
Outline: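 Wild-type HCT-116 cells, 1,500/well, cultured overnight, then compound-treated 2 h at 37 C. Viability measured as ATP luminescence with CellTiter-Glo after 30 min at room temperature.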

[3] = qHTS assay to identify small molecule agonists of the sonic hedgehog signaling (Shh) pathway - cell viability counter screen (AID 1259366); also: nearly all actives have a fitted effect of over 50% in size; also: potency is read from the fitted curve at half-maximal effect
Outline: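 NIH/3T3-derived Gli1-Luc reporter cells, 2,000 per well, received compound after 4 h and were treated about 23 h at 37C. Viability measured in the same wells by CellTiter-Fluor fluorescence after 1 h.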

[4] = qHTS assay to identify small molecule antagonists of the sonic hedgehog signaling (Shh) pathway - cell viability counter screen (AID 1259367); also: nearly all actives have a fitted effect of over 55% in size; also: potency is read from the fitted curve at half-maximal effect
Outline: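 Fluorescence read-out (CellTiter-Fluor, 1 hr at 37C) taken after 23 hr compound treatment of 3T3 Gli1-Luc cells stimulated with conditioned medium. Cells were seeded at 2,000 per well and pre-incubated 4 hr.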

[5] = qHTS assay to identify small molecule agonists of the sonic hedgehog signaling (Shh) pathway (AID 1259368; calls by dose curve;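 also: NIH/3T3-derived 3T3Gli1-Luc cells carrying a stable Gli1-driven firefly luciferase reporter; series mostly up to about 92 µM; nearly all actives have a fitted effect of over 15% in size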)
Outline: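 Luminescence was read after 30 min at room temperature with luciferase reagent. Before that, 3T3Gli1-Luc cells (NIH/3T3 clone, stable Gli1-Luc reporter; 2,000/well) were exposed to compounds for 24 hr at 37C, 5% CO2, compounds being added 4 hr post-plating.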

[6] = qHTS assay to identify small molecule antagonists of the sonic hedgehog signaling (Shh) pathway (AID 1259369; calls by dose curve; also: nearly all actives have a fitted effect of over 45% in size)
Outline: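 Antagonist mode: compound added to 3T3 Gli1-Luc cells followed by conditioned-medium stimulation, 24 h at 37 C, 5% CO2. Inhibition taken as loss of Gli1-driven luciferase luminescence.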

[7] = qHTS assay to identify small molecule HDAC inhibitors (AID 1259364); also: nearly all actives have a fitted effect of over 45% in size; also: potency is read from the fitted curve at half-maximal effect
Outline: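 Luminescence read after 30 min room-temperature HDAC-Glo incubation measures cellular class I/II HDAC activity. Compounds were applied for 2 hr at 37 C to HCT-116 wild-type cells seeded the day before.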

[8] = qHTS assay to identify small molecule phospholipidosis (PLD) inducers (AID 1259344; active = well fitted curve in the direction sought with a large enough effect; an effect the other way counts as inactive or inconclusive)
Outline: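 Read-out is LipidTOX Red fluorescence (ex 595/em 615) imaged in HepG2 cells after 24 h compound exposure at 37 C, with Hoechst nuclear counterstain (ex 352/em 461) allowing per-cell normalisation.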
% is scaled to controls: 0 for no effect and ±100 for the full control effect.

Chain of Estrogen receptor (Homo sapiens) (P03372 whole entry, looked up): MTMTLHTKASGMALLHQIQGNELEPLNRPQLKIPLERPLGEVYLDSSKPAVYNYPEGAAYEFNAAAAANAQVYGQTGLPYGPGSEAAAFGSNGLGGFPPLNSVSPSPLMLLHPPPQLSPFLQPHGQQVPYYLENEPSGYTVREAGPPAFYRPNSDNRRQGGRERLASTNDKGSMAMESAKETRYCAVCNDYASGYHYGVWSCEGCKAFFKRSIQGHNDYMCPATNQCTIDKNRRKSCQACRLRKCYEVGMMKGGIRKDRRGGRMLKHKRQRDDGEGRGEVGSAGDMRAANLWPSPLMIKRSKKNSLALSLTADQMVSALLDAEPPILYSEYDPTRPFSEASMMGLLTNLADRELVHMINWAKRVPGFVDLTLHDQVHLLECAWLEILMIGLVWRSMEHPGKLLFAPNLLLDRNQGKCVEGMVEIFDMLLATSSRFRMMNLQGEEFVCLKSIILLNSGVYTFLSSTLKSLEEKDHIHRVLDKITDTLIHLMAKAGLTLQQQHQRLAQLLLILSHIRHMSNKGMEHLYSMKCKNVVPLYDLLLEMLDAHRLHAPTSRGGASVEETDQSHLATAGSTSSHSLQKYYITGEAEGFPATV

CC(C)CC=O
inactive: Potency [1] | outcome [2] | Potency [3] | Potency [4] | outcome [5] | Potency [6]

CC[C@@H]1C[C@H](N(Cc2cc(C(F)(F)F)cc(C(F)(F)F)c2)C(C)=O)c2cc(C(F)(F)F)ccc2N1C(=O)OC(C)C
inactive: Potency [1] | Potency [7] | outcome [2] | Potency [3] | Potency [4] | outcome [5]

Cc1cccc(OCCOc2cccc(C)c2)c1
inactive: Potency [1] | Potency [7] | outcome [2] | Potency [3] | Potency [4] | outcome [5] | Potency [6]

CC(=O)O[C@@H]1C(=O)O[C@@H]2[C@H]1OC(=O)[C@@H]2OC(C)=O
inactive: Potency [1] | PLD induction [8] 0.969% [at 7.66 µM] | Potency [7] | outcome [2] | Potency [3] | outcome [5]

CC[C@H](C)[C@H](N)C(=O)O
inactive: Potency [1] | Potency [8] | Potency [7] | outcome [2] | Potency [3] | outcome [5] | Potency [6]

NCCCOCCOCCOCCCN
inactive: Potency [1] | Potency [7] | outcome [2] | Potency [4] | outcome [5]

CCOC(=O)[C@H](CCc1ccccc1)N[C@H]1CCc2ccccc2N(CC(=O)O)C1=O
inactive: Potency [7] | outcome [2] | Potency [3] | outcome [5]

CCCC[C@H]1CN(CC2CCOCC2)C(=O)OC12CCN(C1(C)CCN(C(=O)c3c(C)ncnc3C)CC1)CC2
inactive: outcome [2] | Potency [3] | outcome [5]

Cc1ccc(O)c([C@H](CCN(C(C)C)C(C)C)c2ccccc2)c1
inactive: Potency [8] | Potency [7] | outcome [2] | Potency [3] | Potency [4] | outcome [5]

Oc1ccc(C(O)CNCCCCCCNCC(O)c2ccc(O)c(O)c2)cc1O (stereo not drawn)
inactive: Potency [8] | Potency [7] | outcome [2] | outcome [5] | Potency [6]
active: Potency [3] 8.41 µM | Potency [4] 29.8 µM

CC(C)(C)c1cc(CO)cc(C(C)(C)C)c1O
inactive: Potency [7] | outcome [2] | Potency [3] | outcome [5]

C=C(C)C(=O)OCCN(C)C
inactive: Potency [1] | Potency [7] | outcome [2] | Potency [3] | Potency [4] | outcome [5] | Potency [6]

Nc1ccc(C(=O)Nc2ccccc2N)cc1
active: Potency [7] 2.98 µM
inactive: Potency [1] | Potency [8] | outcome [2] | Potency [3] | Potency [4] | outcome [5] | Potency [6]

CCCCCC/C=C/C=O
inactive: Potency [7] | outcome [2] | Potency [4] | outcome [5] | Potency [6]

O=S1(=O)N=C(O)c2ccccc21
inactive: Potency [7] | outcome [2] | Potency [3] | Potency [4] | outcome [5] | Potency [6]

O=C(O)/C=C/c1cnc[nH]1
inactive: Potency [7] | outcome [2] | Potency [3] | Potency [4] | outcome [5]

CC(C)(C)C1CCCCC1O (stereo not drawn)
inactive: Potency [1] | Potency [7] | outcome [2] | Potency [3] | Potency [4] | outcome [5] | Potency [6]

COC(Cc1ccccc1)OC
inactive: Potency [1] | Potency [7] | outcome [2] | Potency [4] | outcome [5] | Potency [6]

CC(=O)/C(C)=C/C1C(C)=CCCC1(C)C (stereo not drawn)
inactive: Potency [1] | Potency [7] | outcome [2] | Potency [3] | Potency [4] | outcome [5] | Potency [6]

COCCO
inactive: Potency [1] | Potency [7] | outcome [2] | Potency [3] | Potency [4] | outcome [5]
